Unmarked numbers belong to inactive results. For some of these results: Entries with a potency or affinity are not part of this list. Active and inactive are the calls of the source. Unless noted, how the calls were made is not given here.
Columns and labels:
[1] = antimalarial activity against Dd2 strain (AID 2302;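 active means growth inhibition above 50% at the single 2 µM test dose, taken to imply half-maximal potency below 2 µM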;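 further: 0% = DMSO untreated growth and 100% = chloroquine plus artemisinin killed control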); conditions: P. falciparum Dd2 in RBCs, LDH growth readout, 72 h; at 2 µM; stronger effect = higher value
[2] = human hepatoma cell viability loss – ATP luminescence, cytotoxicity control for P. falciparum antimalarial project, primary screen (AID 2303;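 active means inhibition above 50%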;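 further: 0% = DMSO wells and 100% = digitonin-killed cells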); conditions: HepG2 viability, 24-48 h, at 10 µM, stronger effect = higher value
[3] = biological target: L-lactate dehydrogenase (Plasmodium falciparum (isolate CDC / Honduras)) (UniProt Q27743); assay: PfLDH activity inhibition – cell lysate, 3D7 strain, counter-screen for P. falciparum growth inhibition project (AID 2304);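 further: 0% = vehicle and 100% = reference inhibitor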; conditions: P. falciparum 3D7 crude extract, LDH APAD/NBT absorbance; at 2 µM; stronger effect = higher value
Chain of L-lactate dehydrogenase (Plasmodium falciparum (isolate CDC / Honduras)) (Q27743 whole entry, looked up): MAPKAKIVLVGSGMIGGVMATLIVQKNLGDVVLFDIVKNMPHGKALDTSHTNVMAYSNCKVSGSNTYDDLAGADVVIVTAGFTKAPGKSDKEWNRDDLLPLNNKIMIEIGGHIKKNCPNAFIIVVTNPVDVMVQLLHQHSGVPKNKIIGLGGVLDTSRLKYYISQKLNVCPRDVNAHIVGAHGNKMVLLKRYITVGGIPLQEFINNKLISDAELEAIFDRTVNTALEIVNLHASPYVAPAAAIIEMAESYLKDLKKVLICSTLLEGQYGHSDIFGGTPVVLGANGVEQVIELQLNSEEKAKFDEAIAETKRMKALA

[4] = inhibition of 3D7 malaria parasite growth – strain 3D7 (AID 2306);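 further: 0% = DMSO wells and 100% = chloroquine plus artemisinin control wells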; conditions: P. falciparum 3D7 erythrocytic growth, LDH absorbance, 72 h; at 2 µM; stronger effect = higher value
[5] = biological target: Calcium-dependent protein kinase 1 (Plasmodium falciparum (isolate 3D7)) (UniProt P62344); assay: PfCDPK1 kinase inhibitors, biochemical, TCAMS library (AID 1159585; cut-off not given, nearly all actives have IC50 up to about 0.98 µM;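 further: inhibitors leave more ATP so luminescence rises with inhibition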); conditions: recombinant PfCDPK1, Kinase-Glo ATP depletion luminescence
Chain of Calcium-dependent protein kinase 1 (Plasmodium falciparum (isolate 3D7)) (P62344 whole entry, looked up): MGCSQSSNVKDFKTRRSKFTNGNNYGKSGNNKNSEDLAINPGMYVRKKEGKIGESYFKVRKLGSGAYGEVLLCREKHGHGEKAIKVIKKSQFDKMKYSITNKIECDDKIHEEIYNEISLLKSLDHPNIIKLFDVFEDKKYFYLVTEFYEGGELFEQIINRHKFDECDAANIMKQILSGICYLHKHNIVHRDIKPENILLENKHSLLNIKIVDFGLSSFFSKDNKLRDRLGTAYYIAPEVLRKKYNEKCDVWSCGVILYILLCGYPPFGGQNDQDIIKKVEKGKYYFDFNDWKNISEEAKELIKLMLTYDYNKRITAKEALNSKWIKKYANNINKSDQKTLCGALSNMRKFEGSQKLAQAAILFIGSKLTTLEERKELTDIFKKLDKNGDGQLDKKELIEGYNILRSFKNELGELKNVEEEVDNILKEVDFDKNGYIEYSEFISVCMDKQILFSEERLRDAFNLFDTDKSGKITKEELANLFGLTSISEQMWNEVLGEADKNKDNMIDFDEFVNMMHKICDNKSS

[6] = biological target: Plasmodium falciparum protein kinase 6 (PK6, PF3D7_1337100) (UniProt Q8IDW1); assay: PfPK6 kinase inhibitors, biochemical, TCAMS library (AID 1159586); conditions: recombinant PfPK6, Kinase-Glo ATP depletion luminescence
Chain of Plasmodium falciparum protein kinase 6 (PK6, PF3D7_1337100) (Q8IDW1 1-305): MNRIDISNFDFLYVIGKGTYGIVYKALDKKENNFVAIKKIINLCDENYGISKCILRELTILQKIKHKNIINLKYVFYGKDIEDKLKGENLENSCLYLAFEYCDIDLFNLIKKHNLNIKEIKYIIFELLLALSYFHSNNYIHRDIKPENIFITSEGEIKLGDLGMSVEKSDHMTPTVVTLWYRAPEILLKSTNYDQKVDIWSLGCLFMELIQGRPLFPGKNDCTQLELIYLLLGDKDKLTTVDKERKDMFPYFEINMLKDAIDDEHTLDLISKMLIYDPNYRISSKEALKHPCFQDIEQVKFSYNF

[7] = biological target: Protein kinase 7 (PK7), Plasmodium falciparum 3D7 (PF3D7_0213400) (UniProt Q7YTF7); assay: inhibition of Plasmodium PK7 catalytic activity – biochemical, TCAMS antimalarial set, Kinase-Glo luminescence (AID 1159587); conditions: recombinant PfPK7, Kinase-Glo ATP depletion luminescence
Chain of Protein kinase 7 (PK7), Plasmodium falciparum 3D7 (PF3D7_0213400) (Q7YTF7 1-343): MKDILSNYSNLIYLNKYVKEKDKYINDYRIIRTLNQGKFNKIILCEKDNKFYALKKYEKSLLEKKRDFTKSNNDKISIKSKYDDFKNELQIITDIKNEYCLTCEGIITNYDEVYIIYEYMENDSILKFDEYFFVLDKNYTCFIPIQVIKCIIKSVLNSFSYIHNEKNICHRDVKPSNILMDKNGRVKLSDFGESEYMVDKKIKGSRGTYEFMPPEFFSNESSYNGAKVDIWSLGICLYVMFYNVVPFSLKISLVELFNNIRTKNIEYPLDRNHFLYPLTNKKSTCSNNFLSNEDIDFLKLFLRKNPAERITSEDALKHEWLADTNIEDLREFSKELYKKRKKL

[8] = biological target: Calcium-dependent protein kinase 4 (Plasmodium falciparum (isolate 3D7)) (UniProt Q8IBS5); assay: PfCDPK4 kinase inhibitors, biochemical, TCAMS library (AID 1159588; cut-off not given, nearly all actives have IC50 up to about 0.91 µM); conditions: recombinant PfCDPK4, Kinase-Glo ATP depletion luminescence
Chain of Calcium-dependent protein kinase 4 (Plasmodium falciparum (isolate 3D7)) (Q8IBS5 whole entry, looked up): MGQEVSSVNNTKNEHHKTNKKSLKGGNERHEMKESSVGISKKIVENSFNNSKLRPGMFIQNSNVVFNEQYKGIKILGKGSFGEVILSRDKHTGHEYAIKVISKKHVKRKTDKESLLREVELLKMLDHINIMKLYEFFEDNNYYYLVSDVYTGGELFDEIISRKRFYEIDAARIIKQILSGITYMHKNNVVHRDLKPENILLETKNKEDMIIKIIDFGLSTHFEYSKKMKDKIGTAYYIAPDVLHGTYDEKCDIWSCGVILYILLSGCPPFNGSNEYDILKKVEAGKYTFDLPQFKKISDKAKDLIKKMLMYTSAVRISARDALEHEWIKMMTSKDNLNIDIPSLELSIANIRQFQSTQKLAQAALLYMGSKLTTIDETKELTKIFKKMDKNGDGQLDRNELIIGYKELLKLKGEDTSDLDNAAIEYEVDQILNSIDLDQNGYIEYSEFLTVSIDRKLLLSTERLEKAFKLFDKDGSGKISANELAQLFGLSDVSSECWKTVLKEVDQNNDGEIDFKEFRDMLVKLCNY

Structure (SMILES)	growth inhibition [1]	inhibition [2]	inhibition [3] [%]	growth inhibition [4]	outcome [5]	outcome [6]	outcome [7]	outcome [8]
O=C(N[C@H]1CCN(CCc2ccc(O[C@H]3CCNC3)cc2)C1)c1ccc(Cl)c(Cl)c1	5%	18%	-3	96% (active)	inactive	inactive	inactive	inactive
Oc1ccc(Cc2cc(Oc3c(I)cc(CCc4ncc[nH]4)cc3I)ccc2O)cc1	32%	10%	-3	101% (active)	inactive	inactive	inactive	inactive
CCCN=CNc1cc(-c2csc(N=C(N)N)n2)cc([N+](=O)[O-])c1	1%	12%	-3	91% (active)	inactive	inactive	inactive	inactive
Cc1ccc(/C=C/C(=O)NCCCCCN2CCN(C(=O)Nc3ccc(Cl)c(C(F)(F)F)c3)CC2)cc1	-3%	10%	-2	93% (active)	inactive	inactive	inactive	inactive
Cc1cc(-c2nc3ccc(CN4CCN(C)CC4)cc3[nH]2)nn1Cc1cc(Cl)ccc1OCc1ccccc1	52% (active)	3%	1	100% (active)	inactive	inactive	inactive	inactive
COc1cc(Cl)c(C)cc1N(Cc1ccccc1-c1ccccc1)S(=O)(=O)c1ccc(C(F)(F)F)cc1	62% (active)	23%	-2	90% (active)	inactive	inactive	inactive	inactive
CC(C)(C)CC(C)(C)c1ccc(O)c(C(=O)Nc2cccc([N+](=O)[O-])c2)c1	97% (active)	49%	-8	95% (active)	inactive	inactive	inactive	inactive
CN(C)c1ccc(Br)c(Br)c1	-4%	17%	-5	86% (active)	inactive	inactive	inactive	inactive
CC[C@H](C)CNC(=O)c1cncc(-c2cccc(CNC3Cc4ccccc4C3)c2)c1	76% (active)	5%	0	101% (active)	inactive	inactive	inactive	inactive
NC1=NC2(CCCC2)N(c2ccc(Cl)cc2)C(N)=N1	-1%	-8%	-6	97% (active)	inactive	inactive	inactive	inactive
COc1ccc2nc(C)cc(Nc3ccc(Oc4ccc5ccccc5c4)c(Cl)c3)c2c1	99% (active)	40%	3	102% (active)	inactive	inactive	inactive	inactive
CCNc1cc(C(=O)N[C@@H](Cc2ccccc2)[C@H](O)CNC(CC)c2cccc(Cl)c2)cc(N2CCCC2=O)c1 (stereo not given in full)	99% (active)	12%	-1	97% (active)	inactive	inactive	inactive	inactive
Cc1ccc2[nH]cc(/C=C/C(=O)NC3CCC(CCN4CCc5ccc(C#N)cc5CC4)CC3)c2c1 (stereo not given)	49%	11%	-4	93% (active)	inactive	inactive	inactive	inactive
O=c1cc(NC[C@H]2CCC[C@@H]2NCc2cc(Br)cc(Br)c2)[nH]c2ccccc12	45%	21%	2	101% (active)	inactive	inactive	inactive	inactive
c1nc2nc3c(c(Nc4ccc5c(c4)CCC5)n2n1)CCC3	70% (active)	-1%	-5	87% (active)	inactive	inactive	inactive	inactive
c1cc(-c2ccc(CNCc3ccsc3)cc2)cc(-c2nc3ccccc3[nH]2)c1	82% (active)	46%	2	101% (active)	inactive	inactive	inactive	inactive
Cc1cccc(CNc2nc(C)cc(NCCC(=O)Nc3ccccc3)n2)c1	54% (active)	15%	-3	101% (active)	inactive	inactive	inactive	inactive
CCc1c(CCNCCCCCCNCCc2ccc([N+](=O)[O-])cc2)ccc(O)c1O	23%	5%	-1	94% (active)	inactive	inactive	inactive	inactive
CC(ON1C(N)=NC(N)=NC1(C)C)c1ccccc1 (stereo not given)	58% (active)	65% (active)	0	96% (active)	inactive	inactive	inactive	inactive
Cc1cc2c(cc1C(F)(F)F)N(C(=O)Nc1cccc(C(=O)NC3CCN(Cc4ccccc4)CC3)c1)CC2	-5%	19%	-2	91% (active)	inactive	inactive	inactive	inactive

From PubChem BioAssay
